The list shows a part of the results. Unmarked numbers belong to inactive results. Activity calls are given as the source filed them.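 Rule for the calls: active = mean activity change at or below -40%, meaning activation of 40% or more, at 20 µM; inactive = the rest.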
molecular target: Apoptotic protease-activating factor 1 (Homo sapiens) (UniProt O14727); test: Apaf-1 activators, single-dose retest, confirmation, biochemical, fluorescence, DEVD-Rh110, 20 µM (AID 504617); details: reconstituted apoptosome caspase-3 activity, at 20 µM, hits give low values
Sequence (O14727 whole entry, looked up): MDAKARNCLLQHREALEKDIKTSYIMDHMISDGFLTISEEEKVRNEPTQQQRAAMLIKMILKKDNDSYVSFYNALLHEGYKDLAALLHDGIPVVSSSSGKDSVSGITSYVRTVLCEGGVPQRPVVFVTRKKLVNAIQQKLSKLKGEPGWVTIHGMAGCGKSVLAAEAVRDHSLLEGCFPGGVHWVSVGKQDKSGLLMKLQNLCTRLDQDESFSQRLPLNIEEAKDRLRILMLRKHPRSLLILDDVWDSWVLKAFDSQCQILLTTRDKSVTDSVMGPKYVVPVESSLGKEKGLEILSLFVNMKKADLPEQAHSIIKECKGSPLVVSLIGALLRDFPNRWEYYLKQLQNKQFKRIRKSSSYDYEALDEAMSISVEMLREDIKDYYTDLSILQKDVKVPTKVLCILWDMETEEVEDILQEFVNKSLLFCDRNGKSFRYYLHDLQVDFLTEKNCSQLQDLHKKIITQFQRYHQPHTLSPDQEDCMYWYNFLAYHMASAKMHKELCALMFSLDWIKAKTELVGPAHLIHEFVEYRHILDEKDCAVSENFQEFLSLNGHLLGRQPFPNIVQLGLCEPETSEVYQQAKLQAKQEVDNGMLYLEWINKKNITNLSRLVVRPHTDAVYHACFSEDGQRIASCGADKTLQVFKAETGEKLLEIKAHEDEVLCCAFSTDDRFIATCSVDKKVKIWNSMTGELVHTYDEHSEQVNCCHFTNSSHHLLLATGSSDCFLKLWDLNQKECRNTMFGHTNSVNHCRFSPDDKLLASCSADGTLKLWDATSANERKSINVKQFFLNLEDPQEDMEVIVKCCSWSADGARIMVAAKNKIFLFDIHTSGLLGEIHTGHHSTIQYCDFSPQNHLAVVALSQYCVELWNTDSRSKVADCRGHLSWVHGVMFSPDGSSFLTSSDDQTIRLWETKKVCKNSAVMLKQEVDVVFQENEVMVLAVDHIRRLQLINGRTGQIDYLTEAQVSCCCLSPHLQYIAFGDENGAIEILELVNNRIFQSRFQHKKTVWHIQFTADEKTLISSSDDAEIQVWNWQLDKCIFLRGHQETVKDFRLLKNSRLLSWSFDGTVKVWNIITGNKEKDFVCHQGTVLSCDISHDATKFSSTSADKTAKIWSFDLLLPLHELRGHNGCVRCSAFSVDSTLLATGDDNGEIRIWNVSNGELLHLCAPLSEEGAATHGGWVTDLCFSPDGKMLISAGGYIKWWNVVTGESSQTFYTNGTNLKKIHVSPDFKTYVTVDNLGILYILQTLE

Row | Compound | activity change, negative = activation
1 | O=C(CCc1ccccc1)NNC(=O)c1ccc(Br)cc1 | 5.47%
2 | Cc1ccc(S(=O)(=O)c2c(N)n(C)c3nc4ccccc4nc23)cc1 | 18.5%
3 | COc1cc(C2C(C#N)=C(N)Oc3n[nH]c(-c4ccccn4)c32)cc(OC)c1OC (stereo unspecified) | 16.8%
4 | CC1COc2ccccc2N1C(=O)c1cccnc1Cl (stereo unspecified) | 6.25%
5 | CCOCCCNC(=O)c1c[nH]c2cc(C)ccc2c1=O | 13.4%
6 | COc1ccc(C2c3ccc(O)cc3Oc3ncn(CCCO)c(=N)c32)cc1OC (stereo unspecified) | 0.56%
7 | C=CC1=C(C(=O)O)N2C(=O)[C@@H](NC(=O)/C(=N/OCC(=O)O)c3csc(N)n3)[C@H]2SC1 | -113% (active)
8 | C=CC1=C(C(=O)O)N2C(=O)[C@@H](NC(=O)/C(=N\OCC(=O)O)c3csc(N)n3)[C@H]2SC1 | -114% (active)
9 | Cc1ccc(Nc2nc(CSc3nnc(-c4ccncc4)n3-c3ccccc3C)cs2)cc1 | 26.5%
10 | O=C(Nc1cccc(C(F)(F)F)c1)c1cnccn1 | 14.9%
11 | C=C(C)C(=O)Nc1cccc(C2=NOC3(C2)C[C@H](C(N)=O)N(C(=O)C(c2ccccc2)c2ccccc2)C3)c1 (stereo partly specified) | -78.6% (active)
12 | CCOc1ccc(N=C2NC(=O)S/C2=C\c2ccc(O)cc2)cc1 | -7.41%
13 | O=c1[nH]cnc2c1c(-c1ccccc1)cn2-c1ccc(F)cc1 | 10.9%
14 | CC(=O)CCC(=O)c1ccc2ccccc2c1 | 13.2%
15 | O=c1[nH]c2c(c(=O)n1Cc1ccccc1)CCC2 | 11%
16 | O=C(Nc1cccc(-c2nc3ccccc3[nH]2)c1)c1ccc(C(=O)Nc2cccc(-c3nc4ccccc4[nH]3)c2)cc1 | -23.1%
17 | COc1ccc(OCCCC(=O)NCCc2ccccc2)cc1 | 4.66%
18 | O=C(CSc1ccc(-c2ccc(-n3cccn3)cc2)nn1)Nc1ccc([N+](=O)[O-])cc1 | 8.16%
19 | O=[N+]([O-])c1ccc2nc(-c3ccccn3)[nH]c2c1 | 9.21%
20 | Clc1cccc(-c2nc3nc4ccccc4nc3n2Cc2ccco2)c1 | 21.3%
21 | O=C(CN1C(=O)C2C3C=CC(C3)C2C1=O)NCCc1ccccc1Cl (stereo unspecified) | 10.8%
